Bioassay records deposited in PubChem BioAssay by several laboratories.
Only some compounds are listed: those with a hit (about 27% of all), similar ones and a draw of the others.
CYP2C19 inhib – inhibitors of human CYP2C19. 96,000 compounds, 21% hits. inhibition, % at 5 µM. CYP2C19 Supersomes, luciferin-H EGE luminescence, 30 min;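 active means CYP2C19 inhibition above a set limit at 5 µM in the primary screen, cut at about 50% in these data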;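 further: plate controls were negative control wells for no effect and 2.5 mM tranylcypromine positive control for full effect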
CYP2C9 inhib – blocks human cytochrome P450 2C9; P11712; CYP2C9 Supersomes, luciferin-H conversion, luminescence; inhibition, % at 5 µM; 96,000 compounds, 20% hits; AID 777;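 active means blocking of liver enzyme CYP2C9 beyond about 50% at 5 µM, limit read from the data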
Target sequence (P11712 whole entry, looked up): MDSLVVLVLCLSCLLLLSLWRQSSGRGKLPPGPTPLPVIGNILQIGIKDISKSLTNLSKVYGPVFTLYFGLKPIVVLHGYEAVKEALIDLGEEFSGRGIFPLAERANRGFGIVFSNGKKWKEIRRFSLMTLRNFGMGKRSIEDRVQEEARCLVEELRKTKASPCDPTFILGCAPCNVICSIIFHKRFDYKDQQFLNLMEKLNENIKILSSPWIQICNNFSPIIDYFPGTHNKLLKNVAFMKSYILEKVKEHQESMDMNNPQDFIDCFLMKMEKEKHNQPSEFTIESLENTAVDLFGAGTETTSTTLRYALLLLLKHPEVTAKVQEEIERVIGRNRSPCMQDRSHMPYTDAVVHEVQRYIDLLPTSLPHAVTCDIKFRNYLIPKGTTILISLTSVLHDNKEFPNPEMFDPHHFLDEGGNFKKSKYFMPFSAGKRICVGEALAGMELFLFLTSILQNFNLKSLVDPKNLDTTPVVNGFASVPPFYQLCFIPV
CYP2C9 activ – activators of human CYP2C9; recombinant CYP2C9, luciferin-H conversion, luminescence; active compounds read high; factor 1 = untreated enzyme, 0 = blocked; 96,000 compounds, 1.4% hits; P11712; activation factor at 5 µM;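 active means activation factor of 2 or more for CYP2C9 at a 5 µM dose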;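 further: 0 = sulfaphenazole-blocked wells and 1 = vehicle-only wells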
CYP2C19 activ – activators of human cytochrome P450 2C19; P33261; recombinant CYP2C19, luciferin-H EGE luminescence; active compounds read high; 0 = fully inhibited enzyme, 1 = untreated enzyme; activation factor at 5 µM; 96,000 tested, under 10 active; AID 1025;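 active means activation factor of at least 2 at 5 µM in the primary screen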;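 further: 0 = wells with 2.5 mM tranylcypromine and 1 = vehicle-only wells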
Cav3 T inh – inhibitors of human Cav3.2 T-type calcium channel; Cav3.2-expressing cells, Fluo-4 calcium fluorescence FDSS; active compounds read low; 100,000 compounds, 4% hits; O95180; B-score at 10 µM;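 active means single-dose well whose peak fluorescence ratio is a statistical outlier from its plate by either plate-standardised score or position-corrected B-score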
Active calls of the source: *; · = no result given.

SMILES | CYP2C19 inhib | CYP2C9 inhib | CYP2C9 activ | CYP2C19 activ | Cav3 T inh
COc1ccc(C2C(C(=O)Nc3cccc(C)n3)c3ccccc3C(=O)N2C)cc1 (configuration not stated) | 16.8 | 43.4 | 0.6 | 0.8 | -0.639
Clc1cccc(Cl)c1COc1ccccn1 | 51.5* | 37.3 | 0.6 | 0.5 | -0.203
NC(=O)CNC(=O)[C@@H]1CC2(CC(c3ccccc3)=NO2)CN1C(=O)c1ccc(Br)cc1 (some centres not stated) | 1.6 | 10.4 | 0.9 | 1 | -0.0434
Cc1cc(C)cc(NC(=O)C(=O)NCCc2c[nH]c3ccccc23)c1 | · | · | · | · | -1.2
COc1ccccc1NC(=O)CSc1nc(C)c2c(c1C#N)CCCC2 | 21.9 | 18.8 | 0.8 | 0.8 | -1.61
COc1ccc[nH]c1=O | 81.0* | 32.7 | 0.7 | 0.2 | 0.33
COCCNC(=O)CN(c1cccc(OC)c1)S(=O)(=O)c1ccc(C)cc1 | 76.0* | 40.2 | 0.6 | 0.2 | ·
COc1ccc(OCC(=O)Nc2cc(-c3nn(C)c(=O)c4ccccc34)ccc2OC)cc1 | 38.7 | 21.6 | 0.8 | 0.6 | 0.856
O=C1N(CC(=O)N2CCc3ccccc32)CCN1Cc1ccc(Cl)cc1 | 19.4 | -133.9 | 2.3* | 0.8 | -4.53*
CCn1c2ccccc2c2cc(N=C3SC(CC(=O)Nc4ccccc4)C(=O)N3C)ccc21 (configuration not stated) | 36.6 | 87.1* | 0.1 | 0.6 | -0.436
Cc1cc2ncn(C(=O)N3CCCCC3)c2cc1C | 81.6* | 6.1 | 0.9 | 0.2 | -0.319
CS(=O)c1ccccc1-c1nc(-c2cc(C(F)(F)F)cc(C(F)(F)F)c2)no1 (configuration not stated) | 3.0 | 10.2 | 0.9 | 1 | ·
Cc1ccc(C(=O)O/N=C/c2c(N3CCOCC3)n(C)c3ccccc23)cc1 | 67.5* | 84.0* | 0.2 | 0.3 | -0.876
CCOC(=O)c1cc2occc2n1CC(=O)N1CCCc2ccccc21 | 95.8* | 86.8* | 0.1 | 0 | -0.262
Cc1nc(-c2c(C(F)(F)F)noc2-c2ccc(O)cc2O)cs1 | 68.9* | 6.1 | 0.9 | 0.3 | -0.996
COc1ccc(C2=NOC(C(=O)NCc3ccc(F)cc3)C2)cc1OC (configuration not stated) | 46.2 | 5.9 | 0.9 | 0.5 | ·
COc1ccc(NC(=O)C2CCN(c3cc(C)nc(-c4ccccc4)n3)CC2)cc1 | 17.4 | 10.3 | 0.9 | 0.8 | -5.94*
Cc1ccc(C)c(NC(=S)NC(NC(=O)/C=C/c2ccccc2)C(Cl)(Cl)Cl)c1 (configuration not stated) | -12.9 | 10.3 | 0.9 | 1.1 | -6.9*
CC1Oc2ccccc2N(Cc2ccccc2Cl)C1=O (configuration not stated) | · | · | · | · | -2.17
Cc1ccc(NC(=O)C2CCN(S(C)(=O)=O)CC2)cc1C | 16.6 | 10.5 | 0.9 | 0.8 | 0.107
Cc1nn(Cc2ccccc2Cl)c2sc(C(=O)OC3CCCC3=O)cc12 (configuration not stated) | 98.1* | 84.2* | 0.2 | 0 | -0.48
Cc1nn(Cc2ccccc2Cl)c2sc(C(=O)NC(C)(C)C)cc12 | 36.6 | 42.5 | 0.6 | 0.6 | -1.07
COCCCNC(=O)c1ccc(NS(C)(=O)=O)cc1 | 0.5 | 8.4 | 0.9 | 1 | ·
Cn1c(CCNC(=O)c2ccc(Cl)c(Cl)c2)nnc1SCc1ccc(Cl)c(Cl)c1 | 2.7 | 15.7 | 0.8 | 1 | 1.05
CCn1c(SCC(=O)N2CCN(c3ccccc3)CC2)nnc1-c1ccncc1 | · | · | · | · | 0.551
SMILES | CYP2C19 inhib | CYP2C9 inhib | CYP2C9 activ | CYP2C19 activ | Cav3 T inh
CC(=O)NC(c1ccco1)c1ccc2cccnc2c1O (configuration not stated) | 6.2 | 25.5 | 0.7 | 0.9 | 0.611
COc1ccc(S(=O)(=O)N(Cc2cc3ccc(OC)cc3[nH]c2=O)CC2COCCO2)cc1 (configuration not stated) | 30.1 | 74.8* | 0.3 | 0.7 | 0.427
CC(C)Cc1nc(N2CCN(C(=O)Cc3ccccc3)CC2)c(C#N)c2c1COC(C)(C)C2 | 27.4 | 45.5 | 0.5 | 0.7 | ·
CC(=O)N(Cc1ccc2c(c1)OCO2)C1CC(=O)N(CCc2ccccc2)C1=O (configuration not stated) | 69.6* | 53.3* | 0.5 | 0.3 | 1.03
C[C@@H](C(=O)N1CCN(C(=O)OC(C)(C)C)CC1)n1cc(-c2cn([C@@H](C)C(=O)N3CCN(C(=O)OC(C)(C)C)CC3)nn2)nn1 | · | · | · | · | -0.0532
CCOc1ccc(OCCOCCN2CCc3ccccc3C2)cc1 | 17.0 | 3.5 | 1 | 0.8 | 0.793
COc1ccc(CNC(=O)CN(c2cccc(OC)c2)S(C)(=O)=O)cc1 | 86.7* | 16.9 | 0.8 | 0.1 | -1.17
COC(=O)c1sc2cc(C(F)(F)F)cnc2c1-c1ccccc1 | 26.7 | 58.8* | 0.4 | 0.7 | 0.428
Cc1cc(C)n(-c2nc(SCC(=O)Nc3nccs3)c3c4c(sc3n2)COC(C)(C)C4)n1 | 37.8 | 76.8* | 0.2 | 0.6 | ·
CCC(C)NC(=O)C1CCN(S(=O)(=O)c2cccs2)CC1 (configuration not stated) | 4.8 | 52.1* | 0.5 | 1 | 0.272
O=C(CN1CCN(C2CCCCC2)CC1)c1c[nH]c2ccccc12 | 7.0 | -7.9 | 1.1 | 0.9 | 1.07
COc1ccc(NC(=O)Cn2nnc(-c3ccccc3F)n2)cc1 | 16.0 | 14.5 | 0.9 | 0.8 | ·
CC(=O)Nc1ccc2c(c1)C(=O)c1ccccc1C2=O | 30.2 | 63.2* | 0.4 | 0.7 | 0.882
CC(=O)Nc1cccc(NC(=O)CSc2nnnn2C)c1 | -5.5 | 21.3 | 0.8 | 1.1 | -0.00314
CC1(C)SC(=S)N(/N=C/c2ccccc2)C1N(O)C(=O)Nc1ccc([N+](=O)[O-])cc1 (configuration not stated) | -10.4 | 1.0 | 1 | 1.1 | 1.09
COC(=O)CN(c1ccccc1C)S(C)(=O)=O | 3.4 | -6.1 | 1.1 | 1 | 1.29
CCOC(=O)c1c(NC(=O)OC)sc2c1CCC2 | 1.1 | -8.9 | 1.1 | 1 | -0.601
CC(C)c1ccc(OCC(=O)Nc2cccc3c2CCCC3)cc1 | 8.4 | -3.3 | 1 | 0.9 | 0.926
COc1ccc(S(=O)(=O)N2CC3C4C=CC(C4)C3C2)cc1 (configuration not stated) | 58.2* | 22.1 | 0.8 | 0.4 | -3.55
Cc1ccc(NC2c3ncccc3C(=O)N2Cc2ccc(F)cc2)cc1 (configuration not stated) | 32.4 | 52.7* | 0.5 | 0.7 | -1.08
Cn1c(CN2CCCC2)nc2cc(NS(=O)(=O)c3ccccc3)ccc21 | 24.7 | -5.2 | 1.1 | 0.8 | 0.268
O=C1c2ccccc2C(Nc2cccnc2)N1Cc1ccccc1 (configuration not stated) | 47.1 | 25.2 | 0.7 | 0.5 | -0.157
CCC(C)Nc1nc(CN2CCOCC2)nc2sc3c(c12)CCC3 (configuration not stated) | 8.9 | 30.9 | 0.7 | 0.9 | -1.39
CCNC(=O)N1c2ccc(OCC)cc2C(C)=CC1(C)C | 66.6* | 50.4* | 0.5 | 0.3 | -0.133
CC1(C)CC(=O)N(c2ccccc2)C1(C)O (configuration not stated) | 4.5 | -14.6 | 1.1 | 1 | 0.358
